Experimental data: PubChem BioAssay (NCATS)
Records with an inconclusive call do not appear. Where a call stands in place of a potency, no number is given. Active and inactive are the calls of the source. The call rests on the fitted dose curve; in most records, active means well fitted cell-killing curve with a large enough effect; inconclusive means small, poorly fitted or top-dose-only effect; inactive means flat fitted curve, though single readings scatter.
Potency means the concentration at half of the fitted maximal effect.

Test: qHTS of pediatric cancer cell lines to identify multiple opportunities for drug repurposing: Primary screen for BT-37 cells (AID 1347094)
Conditions: BT-37 viability, CellTiter-Glo luminescence, 48 h; series mostly up to 57.3 µM
Text: Drug repurposing or repositioning has been offered as a strategy for drug development in oncology programs. This approach has special potential for childhood cancers and other rare or orphan diseases, where the expected return on new drug development has been a disincentive to pharmaceuticals. […] In this project we exploit the poly-pharmacology of drugs to discover new indications via phenotypic screening of a panel of 19 well-characterized cell lines derived from solid tumors seen in children and adolescents. The goal is to identify approved drugs with previously unrecognized anticancer properties that has the potential to reveal new mechanisms and biological processes involved in carcinogenesis or drug resistance. We employed a titration-based paradigm (quantitative high-throughput screening or qHTS), where all compounds were tested at multiple concentrations for their effect on cell viability. Concentration-response curves (CRCs) were derived directly from the primary screen, and both potency and efficacy values were used to identify compounds with robust bioactivity profiles. We screened the NIH Chemical Genomics Center (NCGC) Pharmaceutical Collection (NPC) and Mechanism Interrogation Plate (MIPE) small molecule collections of approved and investigational compounds against these cell lines; and measured metabolically active cells after 48 hours of compound treatment as a proxy for cell viability. […] Assay Submitter: Nathalia J. Martinez, National Center for Advancing Translational Sciences, National Institutes of Health, Rockville, MD, USA; email: natalia.martinez@nih.gov Shen, M et al. Quantitative high-throughput phenotypic screening of pediatric cancer cell lines identifies multiple opportunities for drug repurposing. Oncotarget 2017 Dec 19;9(4):4758-4772. PMID 29435139.
The cells were obtained from University of North Carolina (UNC), Pediatric Preclinical Testing Program (PPT), and Coriell Institute (CI). qHTS cell viability assay: Cells were assayed in growth media at a density of 500-1,000 cells/well. Five microliters of cells were dispensed into 1,536-well, white, solid-bottom, TC-treated plates (Greiner Bio One) using a multidrop dispenser and incubated at 37 degrees C, 5% CO2, under a humidified atmosphere for 5 hours. Twenty-three nanoliters of compounds and controls (neutral control DMSO or positive control bortezomib at final concentration of 2.3 µM) were subsequently transferred by Kalypsys pintool. For primary screens, the MIPE collection was tested at 11-point dilutions (final concentrations range from 0.78 nM to 46 µM) and the NPC collection at 8-point dilutions (final concentrations range from 0.59 nM to 46 µM). Compounds tested in follow-up screens were assayed at 11-point dilutions. Cells were incubated for 48 hours, followed by addition of 3 µL of CellTiter-Glo (Promega). After a 15 min incubation at room temperature, samples were analyzed for luminescence intensity using a ViewLux High-throughput CCD imager equipped with clear filters.
For `C[C@H](CN1CCCC1)C(=O)c1ccc(C(F)(F)F)cc1`, the Potency was “inactive”. In the case of `CCC(=O)O[C@]1(C(=O)COC)[C@@H](C)C[C@H]2[C@@H]3CCC4=CC(=O)C=C[C@]4(C)C3(F)[C@@H](O)C[C@@]21C` (stereo not given in full), the Potency was “inactive”. In the case of `CC(C)(C)c1ccc(C(=O)CCCCl)cc1`, the Potency was “inactive”. For `Cc1[nH]cnc1-c1ccc(Cl)cc1`, the Potency was “inactive”. With `CCC(C(=O)NC(=O)NC(C)=O)c1ccccc1` (stereo not given) the Potency was “inactive”. For `Cc1ccccc1C(=O)N1CC/C(=N\OS(=O)(=O)O)c2ccc(Cl)cc21`, the Potency was “inactive”. In the case of `COc1cc2c(cc1OC)CN(C(=O)[C@H](C)N[C@@H](CCc1ccccc1)C(=O)O)[C@H](C(=O)O)C2`, the Potency was “inactive”. In the case of `CN1C(=O)c2ccccc2C1=O`, the Potency was “inactive”. With `O=C(O)c1ccccc1S` the Potency was “inactive”. In the case of `CCCCCCCCCCCC[N+](C)(C)Cc1ccccc1`, the Potency was 15.5 µM (active). In the case of `Oc1ccc(CCNCCCCCCNCCc2ccccc2)cc1O`, the Potency was “inactive”. For `CC(NC(CCc1ccccc1)C(=O)O)C(=O)N1C(=O)N(C)CC1C(=O)O` (stereo not given), the Potency was “inactive”. For `CC(=O)OCC(=O)[C@@]1(O)[C@H](OC(C)=O)C[C@H]2[C@@H]3CCC4=CC(=O)C=C[C@]4(C)[C@@]3(F)[C@@H](O)C[C@@]21C`, the Potency was “inactive”. With `C/C=C(/C(=C/C)c1ccc(OC(C)=O)cc1)c1ccc(OC(C)=O)cc1` the Potency was “inactive”. For `CN=C(N)NC(=O)Nc1c(C)cccc1C`, the Potency was “inactive”. With `COC(=O)C1=C(C)NC(C)=C(C(=O)OCCc2ccc(N3CCN(C(c4ccccc4)c4ccccc4)CC3)cc2)C1c1cccc([N+](=O)[O-])c1` (stereo not given) the Potency was “inactive”. With `CCCCC(CC)CNC(=O)CC(C)OC(=O)CCC(=O)O` (stereo not given) the Potency was “inactive”. In the case of `CCOC(=O)NNc1ccc(N(CC)CC(C)O)nn1` (stereo not given), the Potency was “inactive”. For `CCN(CC)CC(=O)Oc1ccc(NC(C)=O)cc1`, the Potency was “inactive”. With `C=CC[N+]1([C@H]2C[C@H]3[C@@H]4CC[C@H]5C[C@H](OC(C)=O)[C@@H](N6CCCCC6)C[C@]5(C)[C@H]4CC[C@]3(C)[C@H]2OC(=O)CC)CCCCC1` the Potency was “inactive”. With `Cc1ccc(C(=O)C(=O)O)cc1C` the Potency was “inactive”. With `C[C@H]1C[C@H]2[C@@H]3CCC4=CC(=O)C=C[C@]4(C)[C@H]3C(=O)C[C@]2(C)[C@@]1(O)C(=O)CO` the Potency was “inactive”. For `CCC1=C[C@@H]2CN(C1)Cc1c([nH]c3ccccc13)[C@@](C(=O)OC)(c1cc3c(cc1OC)N(C)[C@H]1[C@@](O)(C(=O)OC)[C@H](OC(C)=O)[C@]4(CC)C=CCN5CC[C@]31[C@@H]54)C2`, the Potency was 0.0276 µM (active). With `Cc1cccc(C)c1NC(=O)c1cc(S(N)(=O)=O)c(Cl)cc1O` the Potency was “inactive”. In the case of `CCN(CC)C(=O)C1CN2CCc3cc(OC)c(OC)cc3C2CC1OC(C)=O` (stereo not given), the Potency was “inactive”. With `O=C(c1ccco1)N1CCNCC1` the Potency was “inactive”. For `O=C(O)C1CCC1`, the Potency was “inactive”. For `CC(=O)N[C@@H](CCC(N)=O)C(=O)O`, the Potency was “inactive”. With `OC1(c2ccccc2)CCNCC1` the Potency was “inactive”. With `O=C(O)Cc1ccc(OCCNC[C@H](O)c2ccccc2)cc1` the Potency was “inactive”. In the case of `Cc1ccccc1N1CCN(CCc2nnc3n2CCCC3)CC1`, the Potency was “inactive”. With `O=C(O)[C@@H](O)[C@H](O)[C@H](O)[C@@H](O)C(=O)O` the Potency was “inactive”. For `Nc1ccc(C(=O)OCC(O)CO)cc1` (stereo not given), the Potency was “inactive”. With `COc1ccc2c(c1)c(CC(=O)OC/C=C(\C)CC/C=C(\C)CCC=C(C)C)c(C)n2C(=O)c1ccc(Cl)cc1` the Potency was “inactive”. In the case of `CCCCCOc1ccc(C2SC(=O)NC2=O)cc1OCC` (stereo not given), the Potency was “inactive”. For `CC(C)Cc1ccc(C(C)C(=O)OCc2ccccn2)cc1` (stereo not given), the Potency was “inactive”. In the case of `O=C(O)CCC(=O)OC[C@@H](NC(=O)C(Cl)Cl)[C@H](O)c1ccc([N+](=O)[O-])cc1`, the Potency was “inactive”. With `CC(C)C(=O)OCc1cccc(OC(=O)[C@@H]2N3C(=O)[C@@H](NC(=O)Cc4ccccc4)[C@H]3SC2(C)C)c1` the Potency was “inactive”. For `COc1cc(C(=O)NC2CCCNC2)cc(OC)c1OC` (stereo not given), the Potency was “inactive”. With `Cc1ccc(C(=O)Oc2ccc(C(O)CNC(C)(C)C)cc2OC(=O)c2ccc(C)cc2)cc1` (stereo not given) the Potency was “inactive”.
